Hits are enriched below; roughly 2.2% of the tested compounds scored in any of these assays.
M4 PAM – human M4 muscarinic receptor positive allosteric modulators, primary screen, CHO-K1 cells, Fluo-8 calcium fluorescence; activation, % at 3 µM; Muscarinic acetylcholine receptor M4 (Homo sapiens), P08173; AID 624126, 2012; CHO-K1 hM4/Gqi5, ACh EC20; 0% = ACh EC20, 100% = maximal ACh; 360,000 compounds, 0.4% hits;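 active = activation above its plate's cutoff, the mean activation of sample wells plus 3 SD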
Target sequence (P08173 whole entry, looked up): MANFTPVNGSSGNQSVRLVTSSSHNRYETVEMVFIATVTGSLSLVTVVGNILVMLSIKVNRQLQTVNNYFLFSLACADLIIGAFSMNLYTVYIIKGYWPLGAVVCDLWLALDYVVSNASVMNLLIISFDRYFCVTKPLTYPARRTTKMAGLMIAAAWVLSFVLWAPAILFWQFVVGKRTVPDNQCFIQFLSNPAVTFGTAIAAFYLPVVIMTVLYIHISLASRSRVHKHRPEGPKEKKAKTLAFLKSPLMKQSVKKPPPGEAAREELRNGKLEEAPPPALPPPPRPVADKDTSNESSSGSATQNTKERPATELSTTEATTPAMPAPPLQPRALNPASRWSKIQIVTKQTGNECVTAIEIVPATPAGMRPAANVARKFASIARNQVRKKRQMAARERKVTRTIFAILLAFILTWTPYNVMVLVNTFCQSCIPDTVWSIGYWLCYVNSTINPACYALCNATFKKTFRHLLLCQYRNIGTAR
M1 ag – human M1 muscarinic receptor agonists, primary screen, Fluo-8 calcium fluorescence, CHO-K1 cells, HTS. Muscarinic acetylcholine receptor M1 (Homo sapiens), P11229. 360,000 compounds, 0.33% hits. AID 588814, 2011. CHO-K1 hM1, agonist mode; 0% DMSO, 100% acetylcholine EC100. activation, % at 3 µM;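 active = activation above the run's mean compound activation plus 3 SD, cut at about 16% in these data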;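 note: peak over basal fluorescence ratio within a 140 s kinetic read after compound addition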
CHRM1 PAM – human M1 muscarinic receptor positive allosteric modulators, primary screen, CHO-K1 cells, Fluo-8 calcium fluorescence, 1536-well. AID 588819, 2011. 360,000 compounds, 0.088% hits. CHO-K1 hM1, ACh EC20; 0% = ACh EC20, 100% = maximal ACh. Muscarinic acetylcholine receptor M1 (Homo sapiens), P11229. activation, % at 3 µM; in the data active = activation above about 19%, passing the limit was not always enough
CHRM4 agonist – human M4 muscarinic receptor agonists, primary screen, CHO-K1 cells, Fluo-8 calcium fluorescence; 360,000 compounds, 0.14% hits; Muscarinic acetylcholine receptor M4 (Homo sapiens), P08173; activation, % at 3 µM; CHO-K1 hM4/Gqi5; vehicle 0%, full acetylcholine response 100%;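 active = activation above the run mean over all test wells plus 3 SD, cut at about 32% in these data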;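 note: peak over basal fluorescence ratio per well then scaled between controls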
CHRM1 antagonist – human M1 muscarinic receptor antagonists, primary screen, CHO-K1 cells, Fluo-8 calcium fluorescence, 1536-well; CHO-K1 hM1, ACh EC80 antagonist; inhibition, % at 3 µM; 360,000 compounds, 1.3% hits; AID 588852, 2011;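 active = percent inhibition above its own plate's cutoff, namely the mean of that plate's compound wells plus 3 SD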;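 note: peak over basal fluorescence ratio during 140 s after agonist addition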
CHRM4 antagonist – human M4 muscarinic receptor antagonists, primary screen, CHO cells, Fluo-8 calcium fluorescence. 360,000 compounds, 0.73% hits. AID 624125, 2012. inhibition, % at 3 µM. Muscarinic acetylcholine receptor M4 (Homo sapiens), P08173. CHO-hM4 cells, ACh EC80;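 active = inhibition above its plate's cutoff, the mean inhibition of sample wells plus 3 SD, cut at about 27% in these data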
Large screens that a line does not name were inactive; ! = not confirmed by another sample.

C=CCn1c(SCC(=O)O)nc2sc(CC)cc2c1=O	none
O=C(Cn1[nH]c(=O)c2ccccc2c1=O)NCc1cccnc1	none
CCCn1ncc(CN2CCCC(C(=O)c3cccc(OC(C)C)c3)C2)c1C (configuration not stated)	CHRM1 antagonist 99, CHRM4 antagonist 66
CCN(CC)c1ccc2c(C)c(Cl)c(=O)oc2c1	none
COc1ccc(N2CCN(C(=O)c3cccnc3SCc3cccc(Br)c3)CC2)cc1	none
Cc1cc(C)c2c(CN3CCN(Cc4ccc5c(c4)OCO5)CC3)cc(=O)oc2c1	CHRM1 antagonist 32.6
Cc1ccccc1NC(=O)c1ccc(CN2CCC(Cc3ccccc3)CC2)cc1	CHRM1 antagonist 55
Cc1ccc(Cn2nc(C)c(NC(=O)CCCn3nc(C)c([N+](=O)[O-])c3C)c2C)cc1	none
Cc1ccc(S(=O)(=O)N2CCC(c3nc4c(nnn4Cc4ccccc4)c(=O)[nH]3)CC2)cc1	CHRM4 antagonist 74.7
Cc1[nH]c2ccccc2c1CC#N	none
CCc1ccc(OCc2nnc(SCCN3CCOCC3)n2CC)cc1	CHRM1 antagonist 63.2
CCN(CC)c1ccc(C2NC(=O)c3ccccc3N2)cc1 (configuration not stated)	none
O=C1CSC(c2ccccc2F)N1c1ccccc1 (configuration not stated)	CHRM4 agonist 37.1
CC(=O)N(c1ccccc1C)C1CCCC1	none
CC(O)(c1cccnc1)c1nc(-c2cccc(C#N)c2)cs1 (configuration not stated)	M4 PAM 19
COc1ccc(NC(=O)CN(Cc2ccccc2)Cc2ccccc2)cc1S(N)(=O)=O	none
Cc1cccc(N2CCN(C(=O)C3CC(=O)N(c4ccc5c(c4)OCCO5)C3)CC2C)c1 (configuration not stated)	CHRM1 antagonist 30
O=C(C[n+]1ccccc1)Nc1ccc(Oc2ccccc2)cc1	CHRM1 antagonist 91, CHRM4 antagonist 47
COC(=O)C[C@H]1C=C[C@H](NC(=O)Cc2ccccc2)[C@@H](CO)O1	none (no result: M1 ag, CHRM1 PAM, CHRM1 antagonist)
CCN(CC(=O)Nc1c(F)cccc1F)C(=O)/C=C/c1ccc(C)cc1	none
COc1ccc(N2CCN(C(c3cccs3)C(C)NC(=O)c3ccc4c(c3)OCO4)CC2)cc1 (configuration not stated)	none
O=C(CNC(=S)NC(=O)c1ccc(Br)o1)c1ccccc1	none
Cc1ccc(N(c2ncnc(N)c2[N+](=O)[O-])C2CCCCC2)cc1	CHRM1 antagonist 49
CCSc1nnc(NC(=O)CSc2nc(CC)nc3c2c(=O)n(C)c(=O)n3C)s1	none
Clc1ccc(OCc2nnc(SCCN3CCCCC3)n2Cc2ccco2)cc1	CHRM1 antagonist 98.6, CHRM4 antagonist 58.4
CC1CCN(CCCCOc2cccc(Br)c2)CC1	CHRM1 antagonist 83, CHRM4 antagonist 68
O=C1CCC(C(=O)N2CCCO2)CN1Cc1cccc(C(F)(F)F)c1 (configuration not stated)	M4 PAM 19
C/C(=N\NC(=O)c1ccc(Cl)cc1)c1cccs1	M4 PAM 22
CN1OC[C@@H]2CN(S(=O)(=O)c3cccc4ccccc34)[C@H](c3ccc(-c4ccccc4)cc3)C[C@@H]21	CHRM1 PAM 25
CCOC(=O)C1CCCN(C(=O)CCc2nnc(-c3ccc(C(C)=O)s3)o2)C1 (configuration not stated)	M1 ag 28.6
Cc1cccc2cc(-c3nc4c(C)cccn4c3NCc3ccco3)c(=O)[nH]c12	CHRM1 antagonist 27.8
C/C(=N\OCC(=O)N/N=C/c1ccc(C)cc1O)c1cccs1	none
COc1ccc(NC(=O)Nc2cccc3c2O[C@H](CN(C)C(=O)Nc2ccc4c(c2)OCO4)[C@@H](C)CN([C@H](C)CO)C3=O)cc1	CHRM1 antagonist 33
N#C/C(=C/c1ccc(Sc2nc3ccccc3[nH]2)o1)c1cccc(Br)c1	none
CC(C)(C)C(=O)Nc1ccc(S(=O)(=O)Nc2ccccn2)cc1	M4 PAM 25
COc1ccc(CNc2ncc(-c3cccc([N+](=O)[O-])c3)n2C)c(OC)c1OC	CHRM1 antagonist 54
O=C(c1coc2ccccc2c1=O)N1CCN(c2cccc(C(F)(F)F)c2)CC1	CHRM1 antagonist 54
O=C(c1ccc(Cl)cc1)C(CN1CCCC1)c1ccccc1 (configuration not stated)	CHRM1 antagonist 38
Cc1ccn2c(=O)nc(SCC(=O)N3CCN(c4ccccc4)CC3)nc2c1	none
COc1ccc(OC)c(CNc2ncc(-c3ccc(F)cc3)n2C)c1	none
CCN(CC)CCCNC(=O)CNC(=O)c1nn(-c2ccc(OC)cc2)c(=O)c2ccccc12	CHRM1 antagonist 45
CC1(C)Cc2c(cnn2-c2ccccc2)C(=O)/C1=N\NC(=O)c1ccncc1	M4 PAM 18
CCc1nnc(NC(=O)OCc2ccccc2)s1	none
Cc1cccc(C(=O)O/N=C(\N)CS(=O)(=O)c2ccccc2)c1	none
Cc1nc2ccccc2n1CC(=O)N/N=C\c1ccccn1	none
COc1cc(NC2c3ccccc3C(=O)N2Cc2ccccc2Cl)cc(OC)c1 (configuration not stated)	none
CC(NS(=O)(=O)c1ccc(F)cc1)C(c1cccs1)N1CCOCC1 (configuration not stated)	CHRM4 antagonist 54
CC(C)[C@H](NC(=O)c1ccccc1F)C(=O)NCCc1ccccc1	none
O=C1C2C3C=CC(CO)(O3)C2C(=O)N1c1ccccc1-c1ccccc1 (configuration not stated)	CHRM4 antagonist 27
CCC(=O)Nc1nc(-c2ccc3c(c2)CC(C)N3S(C)(=O)=O)cs1 (configuration not stated)	none
O=C(c1ccco1)n1nc(NCc2ccccc2)nc1NCc1ccccc1	none
CN(C)CC/C=C1\c2ccccc2COc2ccccc21	CHRM4 antagonist 67 (no result: M1 ag, CHRM1 PAM, CHRM1 antagonist)
Cc1cccc(C)c1OCC(=O)NNC(=O)CCNC(=O)c1ccco1	none
CCN(CC)Cc1c(O)ccc2c(=O)c(-c3ccc(Cl)cc3)coc12	none
CCOc1ccc(NCc2cccn2-c2nnc(N3CCC(C(=O)NCCCN4C(C)CCCC4C)CC3)s2)cc1 (configuration not stated)	CHRM1 antagonist 77.8
CCOc1ccccc1-c1ccc2nccn2c1	CHRM1 antagonist 61
CCOC(=O)c1sc2nc(NC(=O)C3CC3)sc2c1C	none
O=C1C(=O)c2ccccc2C(O)=C1c1cccc([N+](=O)[O-])c1	none
O=C(CCc1ccccc1)NNC(=S)NC(=O)c1ccccc1	none
O/N=C/c1cn(-c2ccccc2)nc1-c1cccnc1	none

Source: PubChem
